# Rows were chosen to be rich in hits. Some 0.81% of all compounds tested hit in one or more screens of this group.
# LRH-1 inv ag: NR5A2 inverse agonism in reporter assay. O00482. HEK293T StAR-luciferase reporter, LRH-1 transfected, 24 h. inhibition, % at 3.6 µM. 360,000 compounds, 0.13% hits. AID 602396;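 active = inhibition above the mean inhibition of all tested compounds plus 3 SD, cut at about 73% in these data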;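 note: 0% = DMSO wells and 100% = reporter-only cells lacking LRH-1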
# NR2F2 inh: blocks human COUP-TFII nuclear receptor | P24468 | AID 686940 | inhibition, % at 8.6 µM | HEK293T NGFI-A luciferase reporter, luminescence | 370,000 compounds, 0.7% hits;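 active = inhibition above a per-plate cutoff, mean inhibition of test wells between control levels plus 3 SD, cut at about 38% in these data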;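 note: cells cotransfected with COUP-TFII expression vector driving the NGFI-A reporter; 0% = median of COUP-TF2 test wells and 100% = reporter-only cells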
# SRC1 inh: inhibitors of human steroid receptor coactivator 1 (SRC1); Q15788; 360,000 compounds, 0.12% hits; inhibition, % at 3.6 µM; AID 588354; HEK293 GAL4-SRC1 luciferase reporter, luminescence;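 active = inhibition above the campaign mean plus 3 SD, with each screening campaign given its own cutoff, cut at about 60% in these data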;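 note: 0% = DMSO treated cells and 100% = gossypol at 36 µM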
# SRC3 inh: inhibits human SRC3 coactivator. HEK293 GAL4-SRC3 luciferase reporter, luminescence. inhibition, % at 3.6 µM. 360,000 compounds, 0.17% hits. AID 588352;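 active = inhibition above a per-campaign cutoff, the mean of all compounds plus 3 SD, cut at about 60% in these data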;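 note: 0% = DMSO-treated cells and 100% = gossypol-treated cells at 36 µM; higher means less SRC3-driven luciferase light from the GAL4 reporter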
# SRC2 inh: human SRC2 (NCOA2) inhibition. HEK293 GAL4-SRC2 luciferase reporter, luminescence. inhibition, % at 9 µM. 370,000 compounds, 0.17% hits. Q15596;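 active = inhibition above the mean inhibition of all tested compounds plus 3 SD, set per campaign, cut at about 52% in these data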;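 note: 0% = DMSO treated cells and 100% = cells given Gossypol at 36 µM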
# Gal4-VP16 ctr: VP16 inhibition counter-screen for COUP-TFII; shares compounds with NR2F2 inh; AID 687007; 2,500 compounds, 25% hits; HEK293 Gal4-VP16 luciferase reporter, luminescence; inhibition, % at 8.5 µM; in the data active = inhibition above about 13%
# NR2F2 inh conf: confirmation of human COUP-TFII (NR2F2) inhibitors | inhibition, % at 8.5 µM | shares compounds with NR2F2 inh | HEK293 NGFI-A luciferase reporter, luminescence | 2,500 compounds, 45% hits;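 active = mean inhibition over three repeats above a set limit taken from the earlier primary screen, cut at about 38% in these data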;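 note: 100% = cells given the luciferase reporter alone without the COUP-TF2 vector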
# Starred values were filed as active, the others as inactive; . = no result given; ! = not confirmed by another sample.
SMILES,LRH-1 inv ag,NR2F2 inh,SRC1 inh,SRC3 inh,SRC2 inh,Gal4-VP16 ctr,NR2F2 inh conf
O=C(COC(=O)CN1C(=O)C2CCCCC2C1=O)NNC(=O)c1ccc(Cl)cc1 (centres undefined),8.7,10.6,-8.6,-28.5,3.3,.,.
C(C#CCCCCCCCCC[n+]1ccccc1)#CCCCCCCCCC[n+]1ccccc1,84.7*,64.9*,38.3,64.5*!,-9.0,16.1*,36.2
COc1ccc(CC(=O)Nc2ccc(-c3nnc(-c4ccccc4)o3)cc2)cc1OC,-30.0,.,-37.7,-40.3,.,.,.
CC(=O)[C@@]1(O)Cc2c(O)c3c(c(O)c2[C@H](O[C@H]2C[C@H](N)[C@H](O)[C@H](C)O2)C1)C(=O)c1ccccc1C3=O,33.9,58.3*,-138.1,-67.2,-51.0,9.8,37.9*
CCCCC(=O)NC(c1ccc(C(C)C)cc1)c1ccc2cccnc2c1O (centres undefined),6.6,-4.8,42.5,67.9*,25.4,.,.
FC(F)(F)c1cccc(NC(=S)N(CCCN2CCCC2)Cc2cccn2Cc2ccc(Cl)cc2)c1,12.5,38.5*,1.3,37.8,1.5,-2.2,1.1
Cc1[nH]c2ccccc2c1/C=N/NC(N)=S,-0.6,14.2,2.4,2.0,2.5,.,.
O=C(CN1C(=O)S/C(=C\c2ccccc2)C1=O)NNC(=O)c1ccccc1O,5.8,5.7,-12.7,-2.5,11.5,.,.
COc1ccccc1CC(=O)Nc1cccc(S(=O)(=O)N2CCOCC2)c1,-14.1,2.8,3.6,22.7,8.3,.,.
O=C(Nc1ccccc1)C1C2CCC3C(CCC21)C3(Cl)Cl (centres undefined),17.6,-12.8,4.2,-4.8,-13.3,.,.
O=C(NC1CCN(Cc2ccccc2)CC1)c1cccc(S(=O)(=O)Nc2ccc(F)cc2)c1,24.2,54.6*,15.8,20.8,15.9,3.0,34.1
Cc1ccc(C(C)C)c(OCC(=O)NNCC(=O)Nc2cccc(F)c2)c1,-7.5,2.4,-18.5,-9.1,-17.3,.,.
COc1cccc(-c2cnc3c(NC=O)cc(-c4ccccc4)cn23)c1,10.8,-7.6,0.4,5.5,-9.5,.,.
Cc1c(C(=O)Nc2ccc3c(c2)OCCO3)sc2nc(-c3ccccc3)cn12,-28.4,32.3,10.4,24.8,-6.9,.,.
Cc1cc(=O)n2c3c(c4c(cc13)c(CN(C)C)cc(=O)n4C)OC2,15.1,78.2*,-13.3,-3.8,58.0*,-6.9,-1.1
CCNS(=O)(=O)c1ccc(CCC(=O)N2CCN(c3ccccc3)CC2)cc1,-0.1,42.9*,5.0,10.3,28.8,9.3,4.1
CCN1CCS/C1=C\C=C\C1=[N+](CC)CCS1,57.1,68.1*,42.4,33.7,-11.5,11.8,63.6*
Cc1cc(C)nc(NC(N)=NC(C)c2ccccc2)n1 (centres undefined),.,-14.0,.,.,11.6,.,.
CC1CN(c2nc3ccccc3nc2SCC(=O)N2CCN(S(=O)(=O)c3ccc(F)cc3)CC2)CC(C)O1 (centres undefined),.,24.6,.,.,3.5,.,.
CC1=NN(C(=O)c2ccccc2Br)C(O)(c2ccc(Cl)cc2)C1 (centres undefined),0.4,-9.7,-9.6,-2.4,-24.7,.,.
CCCCn1nc2cc(C(=O)NCC34CC5CC(CC(C5)C3)C4)ccc2c1OCC,11.3,6.7,-26.6,-27.4,5.2,.,.
CCOC(=O)[C@@]12CCCC=C1N(CCc1ccc(Cl)cc1)C(=O)[C@H]2CC(=O)N1CCCC1,.,44.4*,.,.,8.4,7.1,39.7*
CCOc1cccc(/C=N/NC(=S)Nc2ccccc2[N+](=O)[O-])c1O,79.2*,81.7*,84.2*,80.0*,59.9*,5.2,67.2*
CCN(CC)C(=O)CC[C@@H]1CC[C@]2(CCCN(C(=O)c3ccccc3)C2)O1,.,3.6,.,.,-13.6,.,.
COc1cccc(N(CC(=O)N2CCN(Cc3ccccc3)CC2)S(C)(=O)=O)c1,3.2,5.2,-5.3,0.3,5.8,.,.
SMILES,LRH-1 inv ag,NR2F2 inh,SRC1 inh,SRC3 inh,SRC2 inh,Gal4-VP16 ctr,NR2F2 inh conf
CN(C)S(=O)(=O)c1cccc(C(=O)NCC(=O)NC2CCN(Cc3ccccc3)CC2)c1,1.4,-5.5,-3.2,-23.7,-19.6,.,.
CC(=O)c1ccc(N2CCN(C(=O)/C=C/c3ccc(S(=O)(=O)N4CCOCC4)cc3)CC2)cc1,21.0,7.5,-5.1,0.3,7.8,.,.
O=C(CCCN1C(=O)/C(=C/c2ccccc2Cl)SC1=S)NNC(=O)c1ccccc1,37.2,64.3*,36.8,40.3,81.0*,28.3*,38.3*
CCOC(=O)C1CCN(C(c2cccnc2)c2c(NC(=O)c3ccco3)sc(C)c2C)CC1 (centres undefined),40.5,69.6*,8.3,5.7,14.0,-13.8,39.1*
O=C(CCNC(=O)c1ccc([N+](=O)[O-])cc1)NCCc1ccc(Cl)cc1,-7.7,-5.2,-2.6,-1.3,-18.2,.,.
COc1ccc(-n2c(C)c([N+](=O)[O-])c3ccc(O)c(CN(C)C)c32)cc1,28.2,41.4*,69.2*,60.7,53.9*,28.9*,33.3
Cc1ccc(C(=O)Nc2cc(C(C)C)c(O)c(C(C)C)c2)cc1,-8.8,45.9*,1.9,-2.7,21.8,-4.5,2.1
COc1cccc2c1C(=O)c1c(O)c3c(c(O)c1C2=O)CC(O)(C(C)=O)CC3OC1CC(N(C)C)C(O)C(C)O1 (centres undefined),96.5*,53.2*,74.6*,85.3*,55.3*,14.8*,20.4
COc1cc(/C=C/C(=O)Oc2coc(CSc3ncccn3)cc2=O)cc(OC)c1OC,-9.7,-0.2,10.2,10.2,-25.8,.,.
CN1CCN(C(=S)c2ccc(OCC(=O)Nc3cccc(C(F)(F)F)c3)cc2)CC1,10.5,3.2,4.3,22.0,23.7,.,.
CC(=O)/C(N=Nc1ccc2c(c1)OCO2)=C(\C)O,-15.7,-14.4,-35.2,-48.1,-33.0,.,.
CCOC(=O)c1cc(-c2ccc(C)cc2)n(CCC(=O)N2CCN(c3ccccn3)CC2)c1C,11.3,38.7*,-8.0,12.2,8.2,-6.2,8.4
O=C(O)c1ccc(N/N=C/c2ccc(C(F)(F)F)cc2)cc1,-27.9,23.3,-12.4,30.9,14.0,.,.
COc1cc(NS(=O)(=O)c2ccc(C)cc2C)cc(OC)c1OC,32.7,45.0*,12.3,28.6,-9.7,10.2,40.4*
COc1ccc(NC(=O)C2CCN(S(=O)(=O)c3ccc4c(c3)NC(=O)C(C)S4)CC2)cc1 (centres undefined),3.0,14.3,6.2,-16.4,13.9,.,.
O=C(Nc1ccc(F)cc1F)c1cc2nc3c(c(C(F)(F)F)n2n1)CCCC3,-18.3,-5.3,-11.7,-6.3,-24.1,.,.
Cc1nn(C)c(Cl)c1NC(=O)OCc1ccc(Cl)cc1Cl,28.7,53.2*,11.4,24.3,33.7,4.1,31.5
CC(=O)c1cccc(N=c2scc(-c3ccc(S(=O)(=O)N4CCOCC4)cc3)n2CCO)c1,46.0,59.9*,26.0,54.1,-5.0,3.9,64.5*
Cc1ccc(NC(=S)N(CCCN2CCCC2)Cc2cccn2Cc2ccc(Cl)cc2)cc1C,-0.5,-6.4,-12.1,11.6,-12.0,.,.
O=C1CC(c2ccccc2)Sc2nc3ccccc3n21 (centres undefined),-158.7,-43.6,-105.7,-79.2,-61.1,.,.

# Bioassay records from PubChem.
